CHO-K1 Ca PAM – nonselective calcium activators in parental CHO-K1 cells, primary screen, counter-screen for M1 PAM project, cell-based, Fluo-8 calcium fluorescence, full deck, 1536-well; ATP EC20; 0% at ATP EC20, 100% at ATP max; activation, % at 3 µM; actives 0.02% (n = 360,000); AID 602247, 2012;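 active = activation above the run cutoff, the mean activation of all test compounds plus 3 SD, cut at about 40% in these data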;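 also: peak over basal fluorescence ratio in a 140 s read after ATP addition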
CHRM1 PAM – human M1 muscarinic receptor positive allosteric modulators, primary screen, CHO-K1 cells, Fluo-8 calcium fluorescence, 1536-well; Muscarinic acetylcholine receptor M1 (Homo sapiens), P11229; CHO-K1 hM1, ACh EC20; 0% = ACh EC20, 100% = maximal ACh; activation, % at 3 µM; actives 0.088% (n = 360,000); AID 588819, 2011; in the data active = activation above about 19%, passing the limit was not always enough
Target sequence (P11229 whole entry, looked up): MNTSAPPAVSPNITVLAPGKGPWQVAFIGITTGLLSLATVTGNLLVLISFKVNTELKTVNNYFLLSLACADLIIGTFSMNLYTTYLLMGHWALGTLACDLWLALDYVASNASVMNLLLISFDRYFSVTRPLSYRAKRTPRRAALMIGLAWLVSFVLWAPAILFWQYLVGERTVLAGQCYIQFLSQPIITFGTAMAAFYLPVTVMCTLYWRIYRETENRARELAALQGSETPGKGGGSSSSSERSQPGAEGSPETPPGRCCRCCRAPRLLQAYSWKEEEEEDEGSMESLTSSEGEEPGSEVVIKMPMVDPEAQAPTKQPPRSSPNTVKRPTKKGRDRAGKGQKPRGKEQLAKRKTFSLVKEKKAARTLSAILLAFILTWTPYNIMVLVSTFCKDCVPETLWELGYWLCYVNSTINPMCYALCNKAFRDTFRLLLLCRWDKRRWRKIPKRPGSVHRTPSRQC
M1 ag – human M1 muscarinic receptor agonists, primary screen, Fluo-8 calcium fluorescence, CHO-K1 cells, HTS; Muscarinic acetylcholine receptor M1 (Homo sapiens), P11229; CHO-K1 hM1, agonist mode; 0% DMSO, 100% acetylcholine EC100; activation, % at 3 µM; actives 0.33% (n = 360,000); AID 588814, 2011;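 active = activation above the run's mean compound activation plus 3 SD, cut at about 16% in these data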;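 also: peak over basal fluorescence ratio within a 140 s kinetic read after compound addition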
CHRM1 antagonist – human M1 muscarinic receptor antagonists, primary screen, CHO-K1 cells, Fluo-8 calcium fluorescence, 1536-well; Muscarinic acetylcholine receptor M1 (Homo sapiens), P11229; inhibition, % at 3 µM; CHO-K1 hM1, ACh EC80 antagonist; AID 588852, 2011; actives 1.3% (n = 360,000);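 active = percent inhibition above its own plate's cutoff, namely the mean of that plate's compound wells plus 3 SD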;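 also: peak over basal fluorescence ratio during 140 s after agonist addition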
CHO-K1 Ca antag – M1 antagonist counterscreen hit in parental CHO-K1 cells. ATP-induced calcium, Fluo-8 fluorescence. inhibition, % at 3 µM. actives 0.6% (n = 360,000);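 active = inhibition above a per-plate cutoff, the plate's mean sample inhibition plus 3 SD, cut at about 24% in these data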
M1 ag parental – counter-screen for M1 agonists: effect in parental CHO-K1 cells. actives 0.48% (n = 360,000). activation, % at 3 µM. Fluo-8 calcium fluorescence; scaled to maximal ATP response, vehicle zero. AID 602248, 2012; in the data active = activation above about 15%;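 also: untransfected CHO-K1 host cells lacking M1 receptor as counterscreen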
Of the large screens only hits and unclear results are named; the others gave an inactive call. A selection: hits, their analogues and other compounds. The true share with any hit is near 2.3%.

CCc1ccc([C@@H]2C[C@H]3CN(Cc4ccccc4OC)C(=O)[C@]34CCCN24)cc1	CHRM1 antagonist 47
CN(C)CCC1Sc2ccccc2Oc2ccccc21 (centres undefined)	CHRM1 antagonist 48
CC12CCC(=O)N1C(C(=O)NNC(=O)COc1ccc(Br)cc1)CS2 (centres undefined)	CHRM1 antagonist 33
O=S1(=O)N=C(N2CCCc3ccccc32)c2ccccc21	none
CCCc1cc(=O)[nH]c(SCC(=O)c2cc(C)n(-c3c(C)n(C)n(-c4ccccc4)c3=O)c2C)n1	none
O=C(CSc1ccccc1)NCC1(N2CCOCC2)CCCCC1	none
O=[N+]([O-])c1cccc(OCCCN2CCC(Cc3ccccc3)CC2)c1	CHRM1 antagonist 77
C=CCn1c(CCC(=O)Nc2ccc(C)c(Cl)c2)nnc1SCC(=O)Nc1ccccc1C	M1 ag parental 16.1
Cc1[nH]c2ccccc2c1C(c1ccccn1)N1CCCC1 (centres undefined)	none
CCN(CC)C(=S)SCC(=O)c1ccc(F)cc1	CHRM1 antagonist 24
CCOc1ccc(C(C)NC(=O)C2CCC2)cc1 (centres undefined)	CHO-K1 Ca antag 24
COc1ccc(NS(=O)(=O)c2cc3c4c(c2)CCN4C(=O)CC3)c(OC)c1	none
COc1ccccc1NC(=O)CCN1C(=O)C2CC=CCC2C1=O (centres undefined)	none
COC(=O)c1cccc(NC(=O)Nc2ccc(Cl)cc2)c1	CHRM1 antagonist 38
CCn1c(SCc2cccc(C)c2)nnc1-c1ccc(C)cc1	M1 ag parental 16
CCCC[C@@H]1CNC(=O)C(=O)N1CCCC	none (no result: CHRM1 PAM, M1 ag, CHRM1 antagonist)
COc1ccc(C(=O)CSc2nnc(CN3CCCCC3)n2-c2ccc(F)cc2)cc1	M1 ag 16.5, M1 ag parental 20.4
O=C(c1ccco1)N1CCN(S(=O)(=O)c2cccc([N+](=O)[O-])c2)CC1	none
CCN(C[C@H]1N[C@@](Cc2ccccc2)(C(=O)OC)[C@H]2C(=O)N(Cc3ccccc3)C(=O)[C@@H]12)C(=O)Nc1ccc(C(F)(F)F)cc1	CHO-K1 Ca antag 31.2
CCN(CC)S(=O)(=O)c1ccc(O)c(NC(=O)c2cc(-c3cc(OC)c(OC)c(OC)c3)nc3ccccc23)c1	CHRM1 antagonist 29
CC1(c2ccc(OC(F)F)cc2)NC(=O)N(CC(=O)Nc2ccc(F)cc2)C1=O (centres undefined)	M1 ag 28.8, M1 ag parental 24.7
O=C(c1ccc(Cl)s1)N1CCN(C23CC4CC(CC(C4)C2)C3)CC1	none
Clc1cccc(-c2ccc(CNCc3ccccn3)o2)c1	none
O=c1c(O)c(-c2cccs2)oc2ccccc12	M1 ag 16.1
Nc1c(-c2ccccc2)n[nH]c1-c1ccccc1	CHRM1 antagonist 104
COc1ccc(C(=O)NCCNc2ncc(C(F)(F)F)cc2Cl)cc1[N+](=O)[O-]	none
Cc1ccc(C(=O)NNC(=S)NC(=O)c2ccccc2)cc1	M1 ag 52, CHRM1 antagonist 52, CHO-K1 Ca antag 27, M1 ag parental 70
Cc1ccc(Nc2nc3ccccc3nc2Nc2c(C)n(C)n(-c3ccccc3)c2=O)cc1	none
Cc1ccccc1Nc1nc(N)nc(COC(=O)c2ccc(O)cc2)n1	M1 ag 19
CCNc1ccc2noc3c2c1C(=O)c1ccccc1-3	M1 ag 75, CHRM1 antagonist 36, CHO-K1 Ca antag 27, M1 ag parental 51
CCCCN(C=O)c1c(CC)nc2c(OCCOc3ccccc3)cccn12	none
COc1ccccc1CN1CN(S(=O)(=O)c2ccccc2)c2nc3ccccc3nc21	none
COc1ccccc1C(CNC(=O)COc1ccccc1C)N1CCCC1 (centres undefined)	CHRM1 antagonist 59
CCn1c(SCC(=O)NC2CCCC2)nc2c(c1=O)SCC2	none
COC(=O)c1cccc(NC(=O)NC(=O)c2ccc(Cl)cc2)c1	none
CC(=O)c1ccc(C(=O)NC2CCCN(Cc3ccccc3F)C2)cc1 (centres undefined)	none
CCN(CC(=O)Nc1ccc(S(=O)(=O)N2CCOCC2)cc1)Cc1ccccc1	none
CCCCCCCCCCn1c2c(c(=N)c3c1CCC3)CCC2	CHRM1 antagonist 35
CCOC(=O)C1CCCN(C(=O)Cc2ccc(OC)c(OC)c2)CC1 (centres undefined)	CHO-K1 Ca antag 25.6
Nc1ccc2ccc(O)cc2c1	none
COc1ccc(NC(=O)c2ccc(Cl)c(S(=O)(=O)N3CCc4ccccc4C3)c2)cn1	CHRM1 antagonist 18
CC1CCCCN1CC(=O)Nc1ccc(N2CCCCCC2)cc1 (centres undefined)	none
Cc1ccc(S(=O)(=O)N2CCC(C(=O)NCc3ccccc3CN3CCCC3)CC2)cc1	CHRM1 antagonist 35
CCOC(=O)c1ccc(NC(=O)c2nc(S(=O)(=O)Cc3ccccc3)ncc2Cl)cc1	none
O=C(c1cccc(N2C(=O)c3ccccc3C2=O)c1)N1CCCCCC1	none
CCOC(=O)c1c(C)[nH]c(C(=O)CN2C(=O)NC(C)(c3ccc(C)cc3)C2=O)c1C (centres undefined)	M1 ag 21.9, M1 ag parental 18.9
O=C(NNC(=S)NC(=O)c1ccccc1[N+](=O)[O-])c1ccccc1[N+](=O)[O-]	none
O=C(CSc1nnc(Cc2ccccc2)n1-c1cccc(Cl)c1)NNC(=O)Cc1ccccc1	none
COC(=O)c1ccc(CSc2ncnc3ccccc23)o1	CHO-K1 Ca antag 25
CO/N=C/c1ccc(N2CCN(C(=O)c3ccc(Cl)cc3Cl)CC2)c([N+](=O)[O-])c1	CHRM1 antagonist 24.5
CCN1CCN(CCCNC(=O)CCC(=O)N2CC(C)Oc3ccc(C)cc32)CC1 (centres undefined)	none
CCc1ccccc1NC(=O)CN1CCN(C(=O)C2CCN(C(=O)/C=C/c3ccccc3)CC2)CC1	none
O=C(c1ccccc1)N1CCN=C1c1ccccc1	none
CCOC(=O)Cc1c(C)[nH]c(=S)[nH]c1=O	none
CC1CCN(CC(=O)Nc2ccc(S(=O)(=O)N3CCCC(C)C3)cc2)CC1 (centres undefined)	M1 ag parental 18
S=c1[nH]nc(-c2cccs2)n1/N=C/c1c(Cl)cccc1Cl	M1 ag 20
CC(=O)c1ccc(NC(=O)[C@@H]2CCCN2C2=NS(=O)(=O)c3ccccc32)cc1	none
COc1ccc(C(=O)OCCN2CCCCC2)cc1	none
Cc1ccccc1OCC(=O)NCCCNC(=O)c1ccco1	none
